# Assay results taken from PMC7862700, “An all-to-all approach to the identification of sequence-specific readers for epigenetic DNA modifications on cytosine”.
# Tests used:
# Test in all cases: DAPPL (digital affinity profiling via proximity ligation, sequencing); 10 mM Tris-HCl pH 7.5, 50 mM NaCl, 1 mM DTT, 4% glycerol, room temperature, 30 min; GST-TFs on glutathione beads, 16-mer random dsDNA library, 0.1% formaldehyde crosslink after washing; high values mean tight binding
# Conditions in all cases: protein: recombinant; tags: N-terminal GST; dsDNA, one strand shown
# FLI1 = biological target: T1, FLI1 (Homo sapiens, UniProt Q01543 1-452)
# T1 sequence: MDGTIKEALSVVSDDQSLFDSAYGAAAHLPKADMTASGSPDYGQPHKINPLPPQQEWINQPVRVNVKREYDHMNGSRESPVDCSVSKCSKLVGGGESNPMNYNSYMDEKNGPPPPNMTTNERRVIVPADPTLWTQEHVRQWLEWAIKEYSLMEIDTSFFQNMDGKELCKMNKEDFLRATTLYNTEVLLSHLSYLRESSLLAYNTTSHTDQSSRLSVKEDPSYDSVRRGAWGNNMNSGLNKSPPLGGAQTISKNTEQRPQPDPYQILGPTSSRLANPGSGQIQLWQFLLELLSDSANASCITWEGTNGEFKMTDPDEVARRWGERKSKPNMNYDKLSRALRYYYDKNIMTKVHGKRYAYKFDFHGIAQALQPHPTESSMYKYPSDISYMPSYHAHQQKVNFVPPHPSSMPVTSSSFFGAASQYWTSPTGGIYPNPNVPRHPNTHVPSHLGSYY
# Summary of the method: (§1)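 After expression in yeast as GST fusions, human transcription factors were bound to glutathione beads, DNA-barcoded and mixed with a tag-only sample. The pools were incubated with 200 nmole of a 16-mer random double-stranded DNA library in Tris/NaCl/DTT/glycerol buffer (30 min, room temperature), washed and crosslinked with 0.1% formaldehyde. Proximity ligation with BsaI/T4 ligase ran for 1 h at 37 °C, before PCR amplification and sequencing on an Illumina NextSeq500. Binding signal is a hexamer's read frequency for a factor divided by its frequency for the tag-only sample.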
# ELK1 = biological target: T2, ELK1 (Homo sapiens, UniProt P19419 1-428)
# T2 sequence: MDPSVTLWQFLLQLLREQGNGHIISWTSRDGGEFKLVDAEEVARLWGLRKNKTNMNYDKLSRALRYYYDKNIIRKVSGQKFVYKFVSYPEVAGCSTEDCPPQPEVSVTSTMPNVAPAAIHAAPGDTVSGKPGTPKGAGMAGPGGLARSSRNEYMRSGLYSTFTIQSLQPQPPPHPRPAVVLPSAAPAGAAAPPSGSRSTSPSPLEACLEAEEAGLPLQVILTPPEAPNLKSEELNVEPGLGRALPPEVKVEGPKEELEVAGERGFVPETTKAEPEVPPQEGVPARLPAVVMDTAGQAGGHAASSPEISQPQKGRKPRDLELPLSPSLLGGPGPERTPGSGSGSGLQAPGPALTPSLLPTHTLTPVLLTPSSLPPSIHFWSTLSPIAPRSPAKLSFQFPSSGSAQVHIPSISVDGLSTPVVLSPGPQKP
# Summary of the method: as §1
# GABPA = biological target: T3, GABPA (Homo sapiens, UniProt Q06546 1-454)
# T3 sequence: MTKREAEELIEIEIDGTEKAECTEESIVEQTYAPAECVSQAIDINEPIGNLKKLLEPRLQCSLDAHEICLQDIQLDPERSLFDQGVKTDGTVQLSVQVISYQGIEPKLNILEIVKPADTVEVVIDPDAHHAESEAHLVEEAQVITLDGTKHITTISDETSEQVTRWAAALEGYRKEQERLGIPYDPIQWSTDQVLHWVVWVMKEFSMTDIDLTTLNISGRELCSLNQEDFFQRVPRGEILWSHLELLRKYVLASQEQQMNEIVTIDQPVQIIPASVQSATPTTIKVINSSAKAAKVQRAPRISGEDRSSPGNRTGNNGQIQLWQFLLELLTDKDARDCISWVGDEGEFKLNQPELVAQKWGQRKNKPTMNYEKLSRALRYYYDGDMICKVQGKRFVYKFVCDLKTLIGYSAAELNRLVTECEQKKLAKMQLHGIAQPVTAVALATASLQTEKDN
# Summary of the method: as §1
# ERG = biological target: T4, ERG (Homo sapiens, UniProt P11308 1-479)
# T4 sequence: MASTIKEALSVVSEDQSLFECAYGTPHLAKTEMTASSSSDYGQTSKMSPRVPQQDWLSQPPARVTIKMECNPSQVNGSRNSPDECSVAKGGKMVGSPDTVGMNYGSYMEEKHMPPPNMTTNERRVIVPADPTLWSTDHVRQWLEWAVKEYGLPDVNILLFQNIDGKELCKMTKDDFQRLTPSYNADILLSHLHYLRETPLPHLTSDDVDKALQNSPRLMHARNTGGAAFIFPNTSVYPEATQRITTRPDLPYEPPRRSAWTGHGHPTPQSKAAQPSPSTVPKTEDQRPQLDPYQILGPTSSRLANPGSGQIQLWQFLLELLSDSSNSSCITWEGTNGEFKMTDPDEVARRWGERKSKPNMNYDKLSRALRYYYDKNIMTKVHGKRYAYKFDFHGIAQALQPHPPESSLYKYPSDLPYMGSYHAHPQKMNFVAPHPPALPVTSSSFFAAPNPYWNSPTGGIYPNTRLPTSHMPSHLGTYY
# Summary of the method: as §1
# ELF1 = ELF1 (Homo sapiens, UniProt P32519 1-619)
# Summary of the method: as §1
# EHF = biological target: T5, EHF (Homo sapiens, UniProt Q9NZC4 1-300)
# T5 sequence: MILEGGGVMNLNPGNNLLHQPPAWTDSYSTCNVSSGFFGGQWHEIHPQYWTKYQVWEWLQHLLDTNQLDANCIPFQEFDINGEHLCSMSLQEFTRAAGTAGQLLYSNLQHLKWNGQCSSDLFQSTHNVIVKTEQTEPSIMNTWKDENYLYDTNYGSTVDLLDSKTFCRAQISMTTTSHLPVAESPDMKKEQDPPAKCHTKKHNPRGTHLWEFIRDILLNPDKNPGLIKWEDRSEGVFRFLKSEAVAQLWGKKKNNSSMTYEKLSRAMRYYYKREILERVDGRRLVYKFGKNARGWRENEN
# Summary of the method: as §1
# SPI1 = SPI1 (Homo sapiens, UniProt P17947 1-270)
# Summary of the method: as §1
# SPIB = SPIB (Homo sapiens, UniProt Q01892 1-262)
# Summary of the method: as §1
# ELK3 = biological target: T6, ELK3 (Homo sapiens, UniProt P41970 1-407)
# T6 sequence: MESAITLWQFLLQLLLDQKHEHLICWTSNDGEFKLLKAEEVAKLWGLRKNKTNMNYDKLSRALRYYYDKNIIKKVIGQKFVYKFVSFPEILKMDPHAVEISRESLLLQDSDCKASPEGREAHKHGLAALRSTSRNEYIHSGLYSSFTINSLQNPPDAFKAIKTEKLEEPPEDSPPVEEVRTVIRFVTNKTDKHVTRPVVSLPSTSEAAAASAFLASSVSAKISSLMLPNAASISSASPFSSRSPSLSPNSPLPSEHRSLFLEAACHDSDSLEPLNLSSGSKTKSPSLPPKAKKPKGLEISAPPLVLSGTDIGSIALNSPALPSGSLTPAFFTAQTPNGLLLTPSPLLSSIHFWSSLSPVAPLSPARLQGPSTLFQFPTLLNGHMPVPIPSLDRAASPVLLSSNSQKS
# Summary of the method: as §1
# Sequence of ELF1 (P32519 whole entry): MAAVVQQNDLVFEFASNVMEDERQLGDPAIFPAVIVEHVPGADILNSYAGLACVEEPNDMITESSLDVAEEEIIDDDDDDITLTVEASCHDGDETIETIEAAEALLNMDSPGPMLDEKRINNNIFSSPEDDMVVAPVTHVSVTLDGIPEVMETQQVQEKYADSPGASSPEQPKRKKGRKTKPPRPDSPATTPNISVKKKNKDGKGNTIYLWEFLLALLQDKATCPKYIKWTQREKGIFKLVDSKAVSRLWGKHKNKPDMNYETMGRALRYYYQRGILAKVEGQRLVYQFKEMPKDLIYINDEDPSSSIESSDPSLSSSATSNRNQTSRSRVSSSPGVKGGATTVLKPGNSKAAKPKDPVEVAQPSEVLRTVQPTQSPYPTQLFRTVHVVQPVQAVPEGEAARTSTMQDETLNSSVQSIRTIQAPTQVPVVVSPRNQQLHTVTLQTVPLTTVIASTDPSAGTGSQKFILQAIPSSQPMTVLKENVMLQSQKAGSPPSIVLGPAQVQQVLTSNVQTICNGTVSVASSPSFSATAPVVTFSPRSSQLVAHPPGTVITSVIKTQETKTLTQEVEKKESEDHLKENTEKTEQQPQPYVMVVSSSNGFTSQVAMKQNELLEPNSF
# Sequence of SPIB (Q01892 whole entry): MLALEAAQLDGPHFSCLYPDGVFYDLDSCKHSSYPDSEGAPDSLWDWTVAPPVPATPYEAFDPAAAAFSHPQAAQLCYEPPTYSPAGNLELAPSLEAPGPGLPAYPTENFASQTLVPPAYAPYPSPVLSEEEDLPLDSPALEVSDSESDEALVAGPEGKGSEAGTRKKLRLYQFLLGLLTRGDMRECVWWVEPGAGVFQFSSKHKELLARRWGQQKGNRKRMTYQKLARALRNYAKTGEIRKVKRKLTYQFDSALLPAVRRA
Sequence,binding signal (FLI1),binding signal (ELK1),binding signal (GABPA),binding signal (ERG),binding signal (ELF1),binding signal (EHF),binding signal (SPI1),binding signal (SPIB),binding signal (ELK3)
CATTTA,"1.28 fold enrichment (6-mer frequency, TF over GST control)","1.23 fold enrichment (6-mer frequency, TF over GST control)","1.31 fold enrichment (6-mer frequency, TF over GST control)","1.25 fold enrichment (6-mer frequency, TF over GST control)","1.27 fold enrichment (6-mer frequency, TF over GST control)","1.32 fold enrichment (6-mer frequency, TF over GST control)","1.26 fold enrichment (6-mer frequency, TF over GST control)","1.18 fold enrichment (6-mer frequency, TF over GST control)","1.23 fold enrichment (6-mer frequency, TF over GST control)"
ATTGTA,"1.22 fold enrichment (6-mer frequency, TF over GST control)","1.33 fold enrichment (6-mer frequency, TF over GST control)","1.17 fold enrichment (6-mer frequency, TF over GST control)","1.19 fold enrichment (6-mer frequency, TF over GST control)","1.24 fold enrichment (6-mer frequency, TF over GST control)","1.22 fold enrichment (6-mer frequency, TF over GST control)","1.09 fold enrichment (6-mer frequency, TF over GST control)","1.24 fold enrichment (6-mer frequency, TF over GST control)","1.27 fold enrichment (6-mer frequency, TF over GST control)"
TAGCAC,"1.16 fold enrichment (6-mer frequency, TF over GST control)","1.12 fold enrichment (6-mer frequency, TF over GST control)","1.24 fold enrichment (6-mer frequency, TF over GST control)","1.15 fold enrichment (6-mer frequency, TF over GST control)","1.15 fold enrichment (6-mer frequency, TF over GST control)","1.16 fold enrichment (6-mer frequency, TF over GST control)","1.06 fold enrichment (6-mer frequency, TF over GST control)","1.15 fold enrichment (6-mer frequency, TF over GST control)","1.19 fold enrichment (6-mer frequency, TF over GST control)"
AACATA,"1.23 fold enrichment (6-mer frequency, TF over GST control)","1.26 fold enrichment (6-mer frequency, TF over GST control)","1.29 fold enrichment (6-mer frequency, TF over GST control)","1.26 fold enrichment (6-mer frequency, TF over GST control)","1.28 fold enrichment (6-mer frequency, TF over GST control)","1.31 fold enrichment (6-mer frequency, TF over GST control)","1.21 fold enrichment (6-mer frequency, TF over GST control)","1.22 fold enrichment (6-mer frequency, TF over GST control)","1.25 fold enrichment (6-mer frequency, TF over GST control)"
ATTCAT,"1.28 fold enrichment (6-mer frequency, TF over GST control)","1.12 fold enrichment (6-mer frequency, TF over GST control)","1.14 fold enrichment (6-mer frequency, TF over GST control)","1.16 fold enrichment (6-mer frequency, TF over GST control)","1.16 fold enrichment (6-mer frequency, TF over GST control)","1.12 fold enrichment (6-mer frequency, TF over GST control)","1.15 fold enrichment (6-mer frequency, TF over GST control)","1.21 fold enrichment (6-mer frequency, TF over GST control)","1.19 fold enrichment (6-mer frequency, TF over GST control)"
ATGATG,"1.39 fold enrichment (6-mer frequency, TF over GST control)","1.35 fold enrichment (6-mer frequency, TF over GST control)","1.33 fold enrichment (6-mer frequency, TF over GST control)","1.18 fold enrichment (6-mer frequency, TF over GST control)","1.36 fold enrichment (6-mer frequency, TF over GST control)","1.4 fold enrichment (6-mer frequency, TF over GST control)","1.24 fold enrichment (6-mer frequency, TF over GST control)","1.35 fold enrichment (6-mer frequency, TF over GST control)","1.53 fold enrichment (6-mer frequency, TF over GST control)"
CTGAAA,"1.16 fold enrichment (6-mer frequency, TF over GST control)","1.14 fold enrichment (6-mer frequency, TF over GST control)","1.1 fold enrichment (6-mer frequency, TF over GST control)","1.04 fold enrichment (6-mer frequency, TF over GST control)","1.19 fold enrichment (6-mer frequency, TF over GST control)","1.09 fold enrichment (6-mer frequency, TF over GST control)","1.19 fold enrichment (6-mer frequency, TF over GST control)","1.24 fold enrichment (6-mer frequency, TF over GST control)","1.03 fold enrichment (6-mer frequency, TF over GST control)"
